# Assay results from PubChem BioAssay (EPA / NIEHS).
# Records with an inconclusive call do not appear. Calls of active or inactive are those of the source. Rule for the calls, unless noted: active = hit-call score of the fitted dose curve at least 0.9, where 1 is the maximum; inactive = score below 0.9.
# Assays:
# [1] = target: Paired box protein Pax-6 (Homo sapiens) (UniProt P26367); test: ATG_Pax6_CIS: Attagene CIS-FACTORIAL HepG2 Assay for human Paired Box 6 (PAX6) (AID 2282956); conditions: HepG2 CIS-FACTORIAL PAX6 reporter transcription, RNA readout; actives raise or lower the signal
# Chain of Paired box protein Pax-6 (Homo sapiens) (P26367 whole entry, looked up): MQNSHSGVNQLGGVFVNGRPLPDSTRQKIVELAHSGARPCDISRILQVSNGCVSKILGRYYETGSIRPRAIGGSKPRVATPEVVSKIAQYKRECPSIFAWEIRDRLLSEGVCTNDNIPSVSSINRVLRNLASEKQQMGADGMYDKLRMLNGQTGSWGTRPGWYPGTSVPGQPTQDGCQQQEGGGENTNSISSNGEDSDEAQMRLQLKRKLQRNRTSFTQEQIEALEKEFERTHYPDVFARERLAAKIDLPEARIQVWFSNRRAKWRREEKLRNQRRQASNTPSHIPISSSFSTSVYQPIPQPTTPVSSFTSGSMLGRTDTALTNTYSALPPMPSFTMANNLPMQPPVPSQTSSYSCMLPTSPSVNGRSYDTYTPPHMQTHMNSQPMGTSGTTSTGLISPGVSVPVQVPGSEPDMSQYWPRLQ
# Procedure, shortened: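 Read-out is reporter transcript level, measured by RT-PCR with fluorescent primer extension and capillary electrophoresis after 24 h dosing of transfected HepG2 cells. Activity in either direction fitted relative to DMSO control.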
# [2] = ATG_PXRE_CIS: Attagene CIS-FACTORIAL HepG2 Assay for human Pregnane X Receptor Element (PXRE) (AID 2282957); conditions: HepG2 Attagene CIS-FACTORIAL PXRE reporter, mRNA; actives raise or lower the signal
# Procedure, shortened: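 Reporter transcripts under endogenous PXR-responsive cis-regulation quantified from total RNA of transfected HepG2 cells 24 h post-dosing, via RT-PCR with fluorescent primer extension and capillary electrophoresis. Gain or loss of signal fitted against DMSO baseline.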
# [3] = ATG_RORE_CIS: Attagene CIS-FACTORIAL HepG2 Assay for human RAR-related Orphan Receptor Element (RORE) (AID 2282959); conditions: HepG2 Attagene cis-factorial RORE reporter, mRNA; actives raise or lower the signal
# Procedure, shortened: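 Multiplexed reporter assay measuring mRNA induction from a cis promoter element in transiently transfected HepG2 cells after 24 h treatment. Detection via RT-PCR and capillary electrophoresis fluorescence; DMSO serves as baseline.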
# [4] = ATG_SREBP_CIS: Attagene CIS-FACTORIAL HepG2 Assay for human Sterol Regulatory Element Binding (SREBP) (AID 2282962); conditions: HepG2 Attagene cis-factorial SREBP reporter, mRNA; actives raise or lower the signal
# Procedure, shortened: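 Endogenous SREBP activity read as cis-element-driven reporter transcript in transiently transfected HepG2, 24 h post-dosing; quantified via RT-PCR plus capillary electrophoresis of fluorescent fragments. Gain or loss of signal fitted relative to DMSO baseline.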
# [5] = target: Signal transducer and activator of transcription 3 (Homo sapiens) (UniProt P40763); test: ATG_STAT3_CIS: Attagene CIS-FACTORIAL HepG2 Assay for human Signal Transducer and Activator of Transcription 3 (STAT3) (AID 2282963); conditions: HepG2, Attagene cis-factorial STAT3 reporter transcription; actives raise or lower the signal
# Chain of Signal transducer and activator of transcription 3 (Homo sapiens) (P40763 whole entry, looked up): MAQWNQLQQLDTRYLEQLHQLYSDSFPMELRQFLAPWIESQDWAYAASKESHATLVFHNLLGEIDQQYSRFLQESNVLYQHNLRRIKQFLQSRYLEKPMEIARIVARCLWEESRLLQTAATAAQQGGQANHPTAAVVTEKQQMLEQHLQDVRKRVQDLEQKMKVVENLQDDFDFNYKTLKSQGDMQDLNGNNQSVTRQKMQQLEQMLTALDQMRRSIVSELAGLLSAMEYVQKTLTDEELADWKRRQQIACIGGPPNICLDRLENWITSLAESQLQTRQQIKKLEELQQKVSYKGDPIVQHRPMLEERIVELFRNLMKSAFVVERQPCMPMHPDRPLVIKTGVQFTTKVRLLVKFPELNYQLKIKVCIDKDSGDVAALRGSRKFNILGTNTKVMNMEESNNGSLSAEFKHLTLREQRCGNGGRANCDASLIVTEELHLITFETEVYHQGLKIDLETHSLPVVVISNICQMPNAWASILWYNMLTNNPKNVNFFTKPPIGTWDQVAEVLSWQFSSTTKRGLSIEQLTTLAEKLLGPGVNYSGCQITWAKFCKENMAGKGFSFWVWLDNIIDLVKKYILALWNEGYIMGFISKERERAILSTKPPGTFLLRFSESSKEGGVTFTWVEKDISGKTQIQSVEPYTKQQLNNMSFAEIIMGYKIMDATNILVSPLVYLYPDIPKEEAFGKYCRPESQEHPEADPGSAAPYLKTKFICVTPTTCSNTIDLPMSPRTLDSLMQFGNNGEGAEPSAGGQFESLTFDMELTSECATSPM
# Procedure, shortened: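 Readout is reporter transcript quantified by RT-PCR and capillary electrophoresis, with 6-FAM primer extension and HpaI digestion. Total RNA is taken 24 h after dosing transiently transfected HepG2 carrying cis-regulated reporter units. Bidirectional fit against DMSO.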
# [6] = ATG_TA_CIS: Attagene CIS-FACTORIAL HepG2 Assay for human TA Basal Promoter (AID 2282964); conditions: HepG2 Attagene CIS-factorial TA basal promoter reporter; actives raise or lower the signal
# Procedure, shortened: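 Read-out: fluorescent reporter-transcript fragments resolved by capillary electrophoresis after RT-PCR and HpaI digestion. Source: HepG2 cells carrying transiently transfected multi-reporter cis constructs, treated 24 h. Endpoint fitted bidirectionally relative to DMSO.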
# [7] = ATG_TCF_b_cat_CIS: Attagene CIS-FACTORIAL HepG2 Assay for human T-Cell-Factor with beta-catenin (TCF/b-cat) (AID 2282965); conditions: HepG2 TCF/beta-catenin cis-reporter transcription, actives raise or lower the signal
# Procedure, shortened: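 Measured: reporter mRNA in HepG2 transiently transfected with cis-promoter reporter units, 24 h after chemical addition. Fitting was bidirectional, DMSO as negative control.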
# [8] = ATG_TAL_CIS: Attagene CIS-FACTORIAL HepG2 Assay for human TAL Basal Promoter (AID 2282966); conditions: HepG2 Attagene cis-factorial TAL promoter reporter; actives raise or lower the signal;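 note: background control endpoint measuring basal TAL promoter reporter mRNA not a specific factor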
# Procedure, shortened: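 Background-control endpoint: basal TAL promoter reporter transcripts in transiently transfected HepG2, measured 24 h after dosing. Read-out by RT-PCR with fluorescent primer extension and capillary electrophoresis; gain or loss of signal fitted relative to DMSO.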
# [9] = ATG_TGFb_CIS: Attagene CIS-FACTORIAL HepG2 Assay for human Transforming Growth Factor (TGF) (AID 2282967); conditions: HepG2 Attagene CIS TGFb reporter, mRNA transcription; actives raise or lower the signal
# Procedure, shortened: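 Transient MRTU transfection of HepG2 (FuGene 6). Dose 24 h. TriZol RNA, oligo(dT) RT, PCR, 6-FAM primer extension, HpaI cut, CE. Bidirectional fit, DMSO = baseline.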
# [10] = ATG_VDRE_CIS: Attagene CIS-FACTORIAL HepG2 Assay for human Vitamin D Receptor Element (VDRE) (AID 2282968); conditions: HepG2 VDRE cis-reporter transcription, actives raise or lower the signal
# Procedure, shortened: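 Readout is VDRE-driven reporter mRNA reflecting endogenous factor activity in human HepG2 cells, sampled 24 h post-dose. Quantification used labelled RT-PCR products separated by capillary electrophoresis; bidirectional analysis relative to DMSO.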
# [11] = target: Nuclear receptor subfamily 1 group I member 3 (Homo sapiens) (UniProt Q14994); test: ATG_CAR_TRANS: Attagene TRANS-FACTORIAL HepG2 Assay for human Constitutive Androstane Receptor (CAR) (AID 2282969; active = hit-call score of the fitted dose curve at least 0.9, where 1 is the maximum;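 note: activators raise reporter mRNA above DMSO so AC50 marks induction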); conditions: HepG2 Attagene TRANS-FACTORIAL CAR reporter
# Chain of Nuclear receptor subfamily 1 group I member 3 (Homo sapiens) (Q14994 whole entry, looked up, the tested form may be a part): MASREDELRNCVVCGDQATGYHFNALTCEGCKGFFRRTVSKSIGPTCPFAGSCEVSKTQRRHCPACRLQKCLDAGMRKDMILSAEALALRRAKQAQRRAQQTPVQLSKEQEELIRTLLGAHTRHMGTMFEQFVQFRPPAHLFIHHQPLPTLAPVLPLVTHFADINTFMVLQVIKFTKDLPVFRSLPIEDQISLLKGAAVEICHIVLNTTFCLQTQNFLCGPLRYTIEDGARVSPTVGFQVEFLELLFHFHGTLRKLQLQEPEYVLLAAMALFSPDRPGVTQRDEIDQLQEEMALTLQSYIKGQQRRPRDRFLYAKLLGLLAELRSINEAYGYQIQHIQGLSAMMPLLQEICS
# Procedure, shortened: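 Signal is reporter mRNA induction relative to DMSO, measured 24 h after dosing by RT-PCR with fluorescent primer extension and capillary electrophoresis. Human HepG2 liver cells carried transiently transfected chimeric NR-Gal4/GAL4-UAS reporter constructs.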
# [12] = target: X-box-binding protein 1 (Homo sapiens) (UniProt P17861); test: ATG_Xbp1_CIS: Attagene CIS-FACTORIAL HepG2 Assay for human X-box Binding Protein 1 (XBP1) (AID 2282972); conditions: HepG2 XBP1 cis-element reporter, Attagene multiplex; actives raise or lower the signal
# Chain of X-box-binding protein 1 (Homo sapiens) (P17861 whole entry, looked up): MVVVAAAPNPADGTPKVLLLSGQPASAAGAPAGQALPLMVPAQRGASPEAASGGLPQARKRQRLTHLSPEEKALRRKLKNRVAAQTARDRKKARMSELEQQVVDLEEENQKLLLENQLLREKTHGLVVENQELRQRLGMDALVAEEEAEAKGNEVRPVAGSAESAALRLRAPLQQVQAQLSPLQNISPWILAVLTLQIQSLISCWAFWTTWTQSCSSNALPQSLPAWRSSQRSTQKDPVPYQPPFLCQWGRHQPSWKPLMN
# Procedure, shortened: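 Reporter transcripts were quantified by RT-PCR with fluorescent primer extension and capillary electrophoresis after 24 h chemical exposure. Cells: transiently transfected HepG2 carrying cis-regulated reporter constructs; data fitted bidirectionally relative to DMSO.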
# [13] = ATG_M_19_TRANS: Attagene TRANS-FACTORIAL HepG2 Assay for M19 Transcription Factor (Internal Marker) (AID 2282974; active = hit-call score of the fitted dose curve at least 0.9, where 1 is the maximum); conditions: HepG2 Attagene TRANS-FACTORIAL M19 internal marker reporter
# Procedure, shortened: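 After transfection of HepG2 with GAL4-UAS-driven reporter constructs, cells are dosed for 24 h. Total RNA is reverse-transcribed, reporter sequences PCR-amplified and labelled, then HpaI-digested and sized by capillary electrophoresis.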
# [14] = target: Estrogen-related receptor gamma (Homo sapiens) (UniProt P62508); test: ATG_ERRg_TRANS: Attagene TRANS-FACTORIAL HepG2 Assay for human Estrogen-Related Receptor gamma (ERRg) (AID 2282977; active = hit-call score of the fitted dose curve at least 0.9, where 1 is the maximum;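 note: hits increase reporter signal over DMSO so potencies reflect activators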); conditions: HepG2 Attagene TRANS reporter, ERRg transactivation
# Chain of Estrogen-related receptor gamma (Homo sapiens) (P62508 whole entry, looked up, the tested form may be a part): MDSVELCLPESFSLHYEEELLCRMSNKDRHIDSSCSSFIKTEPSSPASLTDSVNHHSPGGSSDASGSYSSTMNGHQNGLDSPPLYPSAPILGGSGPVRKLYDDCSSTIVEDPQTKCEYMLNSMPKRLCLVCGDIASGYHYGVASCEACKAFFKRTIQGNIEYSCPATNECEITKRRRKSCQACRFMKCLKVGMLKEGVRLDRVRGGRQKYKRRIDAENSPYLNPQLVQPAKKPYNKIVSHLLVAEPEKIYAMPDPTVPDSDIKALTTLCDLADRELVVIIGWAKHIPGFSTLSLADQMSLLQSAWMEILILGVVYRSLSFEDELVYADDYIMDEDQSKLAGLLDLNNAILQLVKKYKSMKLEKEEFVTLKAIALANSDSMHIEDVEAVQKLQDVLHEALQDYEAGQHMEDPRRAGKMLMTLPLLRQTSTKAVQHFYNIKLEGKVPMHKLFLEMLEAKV
# Procedure, shortened: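 Induction of reporter transcripts through a chimeric NR-Gal4 protein is quantified in transfected human HepG2 liver cells after 24 h chemical exposure, using RT-PCR with capillary electrophoresis detection and DMSO as baseline.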
# [15] = ATG_Sox_CIS: Attagene CIS-FACTORIAL HepG2 Assay for human SRY-box transcription factor (SOX) (AID 2282960); conditions: HepG2 Attagene cis-factorial SOX reporter, mRNA; actives raise or lower the signal
# Procedure, shortened: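 Cells were transfected with reporter constructs under cis-regulatory promoters, then exposed to chemicals for 24 h. Reporter transcripts were quantified by fluorescence after RT-PCR and capillary electrophoresis; activity was fitted in both directions against DMSO.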
# [16] = target: Steroid hormone receptor ERR1 (Homo sapiens) (UniProt P11474); test: ATG_ERRa_TRANS: Attagene TRANS-FACTORIAL HepG2 Assay for human Estrogen-Related Receptor alpha (ERRa) (AID 2282971; active = hit-call score of the fitted dose curve at least 0.9, where 1 is the maximum); conditions: HepG2 Attagene TRANS reporter, ERRa transactivation
# Chain of Steroid hormone receptor ERR1 (Homo sapiens) (P11474 whole entry, looked up, the tested form may be a part): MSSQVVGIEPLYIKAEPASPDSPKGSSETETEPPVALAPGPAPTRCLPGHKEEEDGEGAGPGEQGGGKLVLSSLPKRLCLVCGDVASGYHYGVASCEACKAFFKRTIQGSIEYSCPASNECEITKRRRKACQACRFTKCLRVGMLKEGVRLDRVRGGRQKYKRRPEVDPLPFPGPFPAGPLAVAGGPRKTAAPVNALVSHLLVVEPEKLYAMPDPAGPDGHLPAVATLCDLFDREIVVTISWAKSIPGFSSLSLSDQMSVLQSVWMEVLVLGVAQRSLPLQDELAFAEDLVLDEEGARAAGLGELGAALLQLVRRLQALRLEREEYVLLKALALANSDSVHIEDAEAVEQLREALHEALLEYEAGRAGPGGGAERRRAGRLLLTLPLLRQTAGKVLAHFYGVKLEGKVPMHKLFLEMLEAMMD
# Procedure, shortened: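 Reporter transcripts from ERRa-Gal4 chimera activity measured in transiently transfected human HepG2 cells 24 hours after dosing, using RT-PCR with 6-FAM primer extension, HpaI digestion and capillary electrophoresis; DMSO is baseline.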
# [17] = target: Transcription factor Sp1 (Homo sapiens) (UniProt P08047); test: ATG_Sp1_CIS: Attagene CIS-FACTORIAL HepG2 Assay for human Specificity Protein 1 (Sp1) (AID 2282961); conditions: HepG2 Sp1 cis-reporter transcription, actives raise or lower the signal
# Chain of Transcription factor Sp1 (Homo sapiens) (P08047 whole entry, looked up): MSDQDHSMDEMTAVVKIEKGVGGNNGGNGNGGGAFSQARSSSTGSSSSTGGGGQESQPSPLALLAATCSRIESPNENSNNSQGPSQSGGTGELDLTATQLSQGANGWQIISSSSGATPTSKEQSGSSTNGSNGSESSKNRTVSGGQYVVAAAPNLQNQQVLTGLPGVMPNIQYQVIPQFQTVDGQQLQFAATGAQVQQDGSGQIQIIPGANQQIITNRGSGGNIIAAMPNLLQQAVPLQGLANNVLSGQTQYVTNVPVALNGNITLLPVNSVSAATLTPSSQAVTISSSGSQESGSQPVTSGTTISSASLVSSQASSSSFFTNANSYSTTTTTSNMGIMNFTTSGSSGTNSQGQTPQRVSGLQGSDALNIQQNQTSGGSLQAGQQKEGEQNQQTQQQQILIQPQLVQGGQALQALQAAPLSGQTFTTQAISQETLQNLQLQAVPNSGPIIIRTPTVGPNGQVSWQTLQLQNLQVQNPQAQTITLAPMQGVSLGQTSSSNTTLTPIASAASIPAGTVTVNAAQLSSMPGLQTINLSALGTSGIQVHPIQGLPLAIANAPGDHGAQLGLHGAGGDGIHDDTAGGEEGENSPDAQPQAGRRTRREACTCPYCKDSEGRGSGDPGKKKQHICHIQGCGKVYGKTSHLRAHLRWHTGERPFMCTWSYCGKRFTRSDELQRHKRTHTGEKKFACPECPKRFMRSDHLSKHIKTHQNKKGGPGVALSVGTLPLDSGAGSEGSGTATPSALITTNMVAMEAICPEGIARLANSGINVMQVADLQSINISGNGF
# Procedure, shortened: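 Measures mRNA induction of an Sp1-linked reporter in HepG2 cells 24 h post-dosing. Multiplexed reporters read by RT-PCR and capillary electrophoresis; DMSO serves as negative control and baseline.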
# [18] = ATG_PPRE_CIS: Attagene CIS-FACTORIAL HepG2 Assay for human Peroxisome Proliferator-activated Response Element (PPRE) (AID 2282958); conditions: HepG2 PPRE cis-element reporter, Attagene transcription factor profiling; actives raise or lower the signal
# Procedure, shortened: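 Transcript-level reporter induction in transfected HepG2 cells after 24 h chemical exposure, quantified by fluorescence from RT-PCR products separated by capillary electrophoresis.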
# [19] = ATG_GAL4_TRANS: Attagene TRANS-FACTORIAL HepG2 Assay for GAL4 (Internal Marker) (AID 2282976; active = hit-call score of the fitted dose curve at least 0.9, where 1 is the maximum); conditions: HepG2 Attagene TRANS GAL4 internal marker reporter
# Procedure, shortened: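 In transfected human HepG2 liver cells dosed 24 h, GAL4 reporter mRNA serves as a baseline marker. Detection by RT-PCR with fluorescent capillary electrophoresis, activity fitted upward relative to DMSO.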
smiles,measurement,setting,value
CCOc1ccc(NC(=O)CC(C)=O)cc1,outcome,[1],inactive
same,outcome,[2],inactive
same,outcome,[3],inactive
same,outcome,[4],inactive
same,outcome,[5],inactive
same,outcome,[6],inactive
same,outcome,[7],inactive
same,outcome,[8],inactive
same,outcome,[9],inactive
same,outcome,[10],inactive
same,outcome,[11],inactive
same,outcome,[12],inactive
same,outcome,[13],inactive
same,outcome,[14],inactive
COC(=O)c1ccc(OC)cc1,outcome,[1],inactive
same,outcome,[2],inactive
same,outcome,[15],inactive
same,outcome,[4],inactive
same,outcome,[5],inactive
same,outcome,[8],inactive
same,outcome,[9],inactive
same,outcome,[10],inactive
same,outcome,[16],inactive
same,outcome,[12],inactive
same,outcome,[13],inactive
same,outcome,[14],inactive
CC1=CC[C@@]23C[C@@H]1C(C)(C)[C@@H]2CC[C@H]3C,outcome,[1],inactive
same,AC50,[2],5.2 µM (active)
same,outcome,[15],inactive
same,outcome,[17],inactive
same,outcome,[4],inactive
same,outcome,[5],inactive
same,outcome,[6],inactive
same,outcome,[8],inactive
same,outcome,[9],inactive
same,outcome,[11],inactive
same,outcome,[12],inactive
O=[N+]([O-])c1ccc(O)cc1C(F)(F)F,outcome,[1],inactive
same,outcome,[18],inactive
same,AC50,[3],49 µM (active)
same,outcome,[15],inactive
same,AC50,[17],100 µM (active)
same,AC50,[4],100 µM (active)
same,outcome,[5],inactive
same,outcome,[6],inactive
same,outcome,[7],inactive
same,AC50,[8],26.8 µM (active)
same,outcome,[9],inactive
same,outcome,[10],inactive
same,outcome,[11],inactive
same,outcome,[16],inactive
same,AC50,[12],31 µM (active)
same,outcome,[13],inactive
same,outcome,[14],inactive
C=CC(=O)OCCCC,outcome,[1],inactive
same,outcome,[2],inactive
same,outcome,[15],inactive
same,outcome,[4],inactive
same,outcome,[5],inactive
same,outcome,[6],inactive
same,outcome,[7],inactive
same,outcome,[8],inactive
same,outcome,[9],inactive
same,outcome,[10],inactive
same,outcome,[12],inactive
same,outcome,[13],inactive
CC/C=C\CCOC(=O)CC,outcome,[1],inactive
same,outcome,[2],inactive
same,outcome,[15],inactive
same,outcome,[17],inactive
same,outcome,[4],inactive
same,outcome,[5],inactive
same,outcome,[6],inactive
same,outcome,[7],inactive
same,outcome,[8],inactive
same,outcome,[9],inactive
same,outcome,[13],inactive
C=C(C)CNCC,outcome,[1],inactive
same,AC50,[2],52.9 µM (active)
same,outcome,[15],inactive
same,outcome,[17],inactive
same,outcome,[4],inactive
same,outcome,[5],inactive
same,outcome,[6],inactive
same,outcome,[7],inactive
same,outcome,[8],inactive
same,outcome,[9],inactive
same,outcome,[10],inactive
same,outcome,[11],inactive
same,outcome,[16],inactive
same,outcome,[12],inactive
same,outcome,[19],inactive
Cc1ccc2c(c1)C(=O)OC2=O,outcome,[1],inactive
same,outcome,[2],inactive
same,outcome,[15],inactive
same,outcome,[17],inactive
same,outcome,[4],inactive
same,outcome,[5],inactive
same,outcome,[6],inactive
same,outcome,[7],inactive
same,outcome,[8],inactive
same,outcome,[9],inactive
same,outcome,[10],inactive
same,outcome,[11],inactive
same,outcome,[12],inactive
same,outcome,[13],inactive
CN(C)c1ccncc1,outcome,[1],inactive
same,AC50,[2],71.6 µM (active)
same,outcome,[15],inactive
same,outcome,[17],inactive
same,outcome,[4],inactive
same,outcome,[5],inactive
same,outcome,[6],inactive
same,outcome,[7],inactive
same,outcome,[9],inactive
same,outcome,[10],inactive
same,outcome,[16],inactive
same,outcome,[12],inactive
same,outcome,[13],inactive
same,outcome,[14],inactive
C[C@H](CCC(=O)NCC(=O)O)[C@H]1CC[C@H]2[C@@H]3[C@H](O)C[C@@H]4C[C@H](O)CC[C@]4(C)[C@H]3C[C@H](O)[C@]12C,outcome,[1],inactive
same,outcome,[2],inactive
same,outcome,[15],inactive
same,outcome,[17],inactive
same,outcome,[4],inactive
same,outcome,[5],inactive
same,outcome,[6],inactive
same,outcome,[8],inactive
same,outcome,[10],inactive
same,outcome,[12],inactive
same,outcome,[13],inactive
COCCc1ccc(OCC(O)CNC(C)C)cc1 (stereo not given),outcome,[1],inactive
same,AC50,[2],55 µM (active)
same,outcome,[15],inactive
same,outcome,[17],inactive
same,outcome,[4],inactive
same,outcome,[5],inactive
same,outcome,[6],inactive
same,outcome,[10],inactive
same,outcome,[16],inactive
same,outcome,[12],inactive
same,outcome,[13],inactive
C[C@@H]1CCN(C(=O)[C@H](CCCN=C(N)N)NS(=O)(=O)c2cccc3c2NC[C@H](C)C3)[C@@H](C(=O)O)C1,outcome,[1],inactive
same,outcome,[2],inactive
same,outcome,[15],inactive
same,outcome,[17],inactive
same,outcome,[4],inactive
same,outcome,[5],inactive
same,outcome,[6],inactive
same,outcome,[7],inactive
same,outcome,[8],inactive
same,outcome,[9],inactive
same,outcome,[16],inactive
same,outcome,[12],inactive
same,outcome,[19],inactive
